Results filed as inconclusive are left out. Unmarked numbers belong to inactive results. The source made the active and inactive calls. Calls come from the whole dose curve; as a rule, active = well fitted cell-killing curve with a large enough effect in the repeat runs; inconclusive = weak or mixed curves, or effect the other way; inactive = flat fitted curve, though single readings scatter.
% is set by controls: 0 for no effect and ±100 for the full control effect.

This assay in a line: cAMP Responsive Elements (CRE) small molecule agonists, cell-based qHTS assay: qHTS cell viability counter screen (AID 2060914).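 Note: viability read after 3 h of compound exposure; nearly all actives have a fitted effect of over 50% in size.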 Conditions: CRE-bla HEK293T viability, CellTiter-Glo luminescence, 5 h; series mostly up to 92.4 µM; activity change, negative = cytotoxicity: at the top concentration. Put shortly:
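CRE-bla HEK 293T cells, plated 18 h at 37 °C, were exposed to compounds for 3 h at 37 °C/5% CO2. Viability was then measured in the same wells by CellTiter-Glo luminescence after 30 min at room temperature.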
(qHTS replaces the single test concentration by a dilution series.)
With `[O]=[Cd]`, the “activity change, negative = cytotoxicity” value is -13.7%.

`Cc1ncc(C[n+]2csc(CCO)c2C)c(N)n1`: the “activity change, negative = cytotoxicity” value was -8.29%.

For the compound `[O-][Br+2]([O-])O`, the “activity change, negative = cytotoxicity” value was -5.52% [at 42.5 µM].

As for `CCCCCCCCn1cc[n+](C)c1`, the “activity change, negative = cytotoxicity” value was -16.3%.

Turning to `COP(=S)(OC)SCN1C(=O)c2ccccc2C1=O`, the Potency entry is “inactive”.

On to `Cc1cc(N=Nc2ccccc2C)ccc1N`, for which the Potency entry is “inactive”.

For `CN(C)[C@@H]1C(=O)C(C(N)=O)=C(O)[C@@]2(O)C(=O)C3=C(O)c4c(O)ccc(Cl)c4[C@@](C)(O)[C@H]3C[C@@H]12`, the “activity change, negative = cytotoxicity” value is 14.5%.

As to `O=[N+]([O-])c1ccc(F)c([N+](=O)[O-])c1`, the “activity change, negative = cytotoxicity” value was -11.5%.

`C[C@H](N)C(=O)c1ccccc1`: the “activity change, negative = cytotoxicity” value was -4.85%.

Take `CCOC(=O)C(Cl)Cc1cc(-n2nc(C)n(C(F)F)c2=O)c(F)cc1Cl` (stereo not given): the “activity change, negative = cytotoxicity” value was 5.78%.

As to `Clc1ccc(C2(Cn3cncn3)CC(Br)CO2)c(Cl)c1` (stereo not given), the “activity change, negative = cytotoxicity” value is -15.3%.

Turning to `Nc1ccccc1C(=O)OCCc1ccccc1`, the Potency entry was “inactive”.

With `CC1(C)CCC(Cc2ccc(Cl)cc2)C1(O)Cn1cncn1` (stereo not given), the “activity change, negative = cytotoxicity” value was -16.4%.

`CN1CCN(C(=O)O[C@H]2c3nccnc3C(=O)N2c2ccc(Cl)cn2)CC1`: the “activity change, negative = cytotoxicity” value was -19.5% [at 42.5 µM].

Regarding `CCCCCCBr`, the “activity change, negative = cytotoxicity” value is 0.157%.

For `CCCCCCCCCCn1cc[n+](C)c1`, the Potency result was “inactive”.

For `COc1nn(C(=O)NS(=O)(=O)c2ccccc2OC(F)(F)F)c(=O)n1C`, the “activity change, negative = cytotoxicity” value was -7.83%.

As to `CO/N=C(\C(=O)OC)c1ccccc1CO/N=C(\C)c1cccc(C(F)(F)F)c1`, the “activity change, negative = cytotoxicity” value was -20.1%.

On to `CCCC[n+]1cccc(C)c1`, for which the Potency entry is “inactive”.

For `O=S1OC[C@@H]2[C@H](CO1)[C@]1(Cl)C(Cl)=C(Cl)[C@@]2(Cl)C1(Cl)Cl` (stereo not given in full), the “activity change, negative = cytotoxicity” value is -21.1%.

Take `CC(C)(C)C(O)/C(=C\c1ccc(Cl)cc1Cl)n1cncn1` (stereo not given): the “activity change, negative = cytotoxicity” value was -18%.

Take `CCOC(=O)C1OC1(C)c1ccccc1` (stereo not given): the Potency result was “inactive”.

In the case of `CNC(=O)CSP(=O)(OC)OC`, the “activity change, negative = cytotoxicity” value is 10.6%.

Regarding `N#Cc1c(Cl)c(Cl)c(Cl)c(C#N)c1Cl`, the Potency result is “inactive”.

In the case of `O=[N+]([O-])c1ccccc1CCl`, the “activity change, negative = cytotoxicity” value is 0.0141%.

On to `N#Cc1c(-c2ccc(Cl)cc2)[nH]c(C(F)(F)F)c1Br`, for which the “activity change, negative = cytotoxicity” value is 1.18%.

For the compound `N#CSCSC#N`, the Potency entry was “inactive”.

Turning to `CCC(C)(c1ccc(O)cc1)c1ccc(O)cc1`, the “activity change, negative = cytotoxicity” value is 7.34%.

In the case of `NC(=S)Nc1ccccc1`, the “activity change, negative = cytotoxicity” value was 8.38%.

As for `COC(=O)c1sccc1S(=O)(=O)NC(=O)Nc1nc(C)nc(OC)n1`, the Potency entry was “inactive”.

Turning to `CSC(=O)c1c(C(F)F)nc(C(F)(F)F)c(C(=O)SC)c1CC(C)C`, the “activity change, negative = cytotoxicity” value is -10.5%.

Regarding `C=C(C)[C@H]1CN[C@H](C(=O)O)[C@H]1CC(=O)O`, the “activity change, negative = cytotoxicity” value is -0.614% [at 42.5 µM].

As for `COCc1cnc(C2=NC(C)(C(C)C)C(=O)N2)c(C(=O)O)c1` (stereo not given), the “activity change, negative = cytotoxicity” value was 8.94%.

Take `CO[C@@H]1[C@H](OC(=O)NC(=O)CCl)CC[C@]2(CO2)[C@H]1[C@@]1(C)O[C@@H]1CC=C(C)C`: the activity change, negative = cytotoxicity was 13.5% [at 18.9 µM].

On to `O=C=NC1CCCCC1`, for which the “activity change, negative = cytotoxicity” value is 0.928%.

Consider `Oc1c(Br)c(Br)c(Br)c(Br)c1Br`, for which the “activity change, negative = cytotoxicity” value is -3.01%.

Regarding `O=C(O)c1cccc(Cl)c1`, the “activity change, negative = cytotoxicity” value is -15.8%.

Consider `Nc1nc(N)c(N)c(N)n1`, for which the “activity change, negative = cytotoxicity” value was -0.697%.

As for `CCCCC1C(=O)NC(=O)N(C2CCCCC2)C1=O` (stereo not given), the “activity change, negative = cytotoxicity” value is -12.8% [at 42.5 µM].

As for `COC(=O)C(Br)CBr` (stereo not given), the “activity change, negative = cytotoxicity” value is 0.399%.

The values are drawn from PubChem BioAssay (Tox21).
